Source: the supplement of paper PMC3334620
Whole data set: some 33,000 sequences, median “E-score (-0.5 to 0.5)” near -0.016, cut for the highest 2% near 0.31. This excerpt belongs to a sample that is enriched for the highest values.

target: Cst6 (UniProt P40535); test: PBM E-score (8-mer binding enrichment) (E-score (-0.5 to 0.5)); higher = stronger / more preferred TF binding; settings: protein concentration: 200 nM; construct: GST-DNA-binding domain
Description: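 Universal 'all 10-mer' protein binding microarrays (Agilent AMADID 015681) probed with GST-tagged S. cerevisiae TFs (full-length or DBD) made by in vitro transcription/translation (PURExpress), about 100-200 nM. Bound TF was detected with fluorescent anti-GST. Each ungapped 8-mer (which stands for itself and its reverse complement) is scored by the PBM enrichment score (E-score), a modified Wilcoxon-Mann-Whitney statistic from -0.5 to +0.5, computed with the Universal PBM Analysis Suite. Scale: above 0.35 generally sequence-specific binding.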

Chain of UniProt P40535 (P40535 whole entry, the tested form may be a part): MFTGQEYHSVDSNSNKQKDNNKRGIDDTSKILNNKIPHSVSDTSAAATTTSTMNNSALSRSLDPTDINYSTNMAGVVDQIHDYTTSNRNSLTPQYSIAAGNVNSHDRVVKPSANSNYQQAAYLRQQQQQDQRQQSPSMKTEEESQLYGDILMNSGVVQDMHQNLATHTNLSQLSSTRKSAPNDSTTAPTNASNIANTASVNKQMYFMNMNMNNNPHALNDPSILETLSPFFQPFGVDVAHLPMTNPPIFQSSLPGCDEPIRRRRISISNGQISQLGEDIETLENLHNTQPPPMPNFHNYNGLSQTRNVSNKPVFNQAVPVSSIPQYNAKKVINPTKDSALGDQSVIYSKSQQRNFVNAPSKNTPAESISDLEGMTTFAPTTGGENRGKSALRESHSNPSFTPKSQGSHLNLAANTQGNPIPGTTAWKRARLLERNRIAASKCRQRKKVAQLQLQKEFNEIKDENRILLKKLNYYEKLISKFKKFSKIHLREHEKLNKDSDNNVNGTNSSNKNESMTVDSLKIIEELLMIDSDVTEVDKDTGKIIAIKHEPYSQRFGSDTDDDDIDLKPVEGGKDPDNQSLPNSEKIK

Sequence	PBM E-score
AGTTGACC	-0.114
CGTGACGC	0.436
CCGTCAGC	0.0302
CGGTCATA	0.298
CATCTAAA	0.194
GAGATTAA	0.0823
ACAGATCC	0.0419
ATAAATTG	0.258
TATATATA	0.315
AGAAGTCA	0.0402
ATGACATG	0.351
TCTGTCAA	0.111
CTAAAGGC	0.0355
CTAACGTA	0.281
GAAGAACC	-0.119
AGGCGGTA	-0.225
AGTCATCC	-0.0119
TCTCGTAA	0.305
CAGGCGAG	-0.261
CTCATGAG	0.079
AATAATAA	0.313
ACGGCGAG	0.18
CCGGCTCG	-0.128
TTATTAAA	0.264
CTCATCGC	-0.0477

Sequence	PBM E-score
GTTGCCCA	-0.135
AGCTCATA	0.124
TAGCAGAA	0.107
ACGTACGT	0.311
AAGTAATG	0.116
AATTTTAA	0.25
GAGTTTTA	0.122
GGGGAGAA	-0.161
ACATAACA	0.227
CTGACGGA	0.165
AGTAGGTA	-0.0379
AGGGACAT	-0.181
ACACGGCG	0.394
AATTATGA	0.359
ACATAATC	0.267
CATGCCCC	-0.109
CCTGACAC	0.029
TACATTAA	0.19
TCCCTCGA	-0.205
TATCGTCA	0.397
ATAATCAT	0.344
TGTCATAA	0.323
TGATATAA	0.323
CACGTGAC	0.148
GTTACATA	0.228

Sequence	PBM E-score
CTAATCTA	-0.0326
ATGATGAA	0.367
CAGGACAA	0.0953
GTCACATA	0.245
TCGTCAGA	0.124
CACGCGGC	0.279
CAAGGCGG	0.00218
GTAATAAA	0.352
CACGTCCC	-0.216
ACTTAGCA	-0.0634
GCAGCCGA	-0.053
GTAATGAA	0.268
AATCATCA	0.308
AATGACCG	0.178
CGTGTGGA	-0.153
GGACGGAA	-0.119
CCGCCGTA	0.0871
AGTCGCAG	-0.192
AATCGTCA	0.34
AATAATAG	0.209
GGGCTGGA	-0.295
CATCGTCC	0.14
CTATCGGA	-0.0998
ATTATAAT	0.259
CATCATAA	0.291

Sequence	PBM E-score
AGCATCAC	0.0541
GTCATAAA	0.331
GCAGCCCC	-0.349
ATTCCCGG	0.041
CACCAAAC	0.17
CGGCGTCC	0.113
CATATGAC	0.366
AAATGATA	0.304
ACACACAC	0.0991
TGCCATAA	0.00753
AATATTAT	0.242
GACAGAAC	0.0521
TATCGTGA	0.0604
AGACCGTC	-0.127
TAACTACA	0.0421
GCGGCACC	0.311
CGCATAAG	0.102
GATGACAC	0.286
GCAGGCAA	-0.0304
CCGATCTA	-0.27
CAGATACG	0.0888
AGTTGACG	0.324
CTCGTTCA	0.022
ACGGCAAA	0.28
ATAAGGGC	0.0296

Sequence	PBM E-score
AGTCATAC	0.144
CATGCATG	0.0335
GATATTAA	0.201
ACGACCGT	-0.238
CGTAGATC	0.143
AGACGTCC	-0.00823
ATTAAGAC	-0.0411
ATGTGACG	0.433
ACTGTGGG	-0.0161
GACGCGGC	0.318
AATGACGC	0.453
AATATATA	0.239
CCTGATGC	0.0754
AAAATCGA	0.106
AGATGACA	0.283
GCGCGCGC	0.345
CAATATAG	0.0707
GATGATGC	0.328
CCTATGGC	-0.219
CCTACGTC	0.305
CTGATGTC	0.287
AGTCACCA	0.0433
CTTCGTAC	-0.193
AGCCCCAA	-0.281
ATTGACAG	0.0614

Sequence	PBM E-score
AATCATCC	0.113
CGCAATTA	0.18
CTAGGATA	-0.125
ATAATCTA	0.0831
AAGTCACC	0.188
AGAACAAA	0.34
GCGTCACC	0.448
GGAGACGA	-0.0641
ACCGTCGG	-0.194
AGTCACTA	0.209
GAGCAAAA	0.0129
CATCATGC	0.362
ACTCATTG	-0.129
GGTGTCTA	0.0529
GTCACCAA	0.315
GCCGCACC	0.226
TTACGTAA	0.493
CGTATTGC	0.0567
GTAACCAC	-0.0805
GGAATGAC	0.255
AGATGATG	0.346
GGTACGAA	0.0828
GATACGGC	0.139
CTGGCGTC	-0.0408
CTGGACTA	-0.267

Sequence	PBM E-score
AAGTGACG	0.45
AAAAATAA	0.292
AGTCTTCA	-0.0551
GTAATGGA	0.353
ACGAGTAA	0.141
GCGCGTCC	-0.198
CACTGACG	0.371
CATTGACC	0.149
CGGATGAA	0.127
AAGTAAGT	0.116
GGCACGCA	-0.0289
CGTGCGGA	0.0478
CAACCACC	-0.251
AGCTCCGA	-0.145
CGAAATCA	0.269
CATACGGC	0.321
AATTGCGT	0.315
ATTACATG	0.245
AGTGACAC	0.274
ATGTCAAA	0.237
AGGCCCAC	-0.378
CCGGCGCG	-0.0219
ACTGCGTC	0.147
AGCTTGGA	-0.274
ACACGTAT	0.238

Sequence	PBM E-score
CGCATCCG	-0.0682
ATATGCAC	0.0769
CTTACATA	0.25
GTCATTGA	0.391
ATGATAAC	0.263
GTCTAGAA	-0.0503
ATGATGTA	0.462
CAATATCA	0.126
ACAGTGAA	0.146
CGTCATAA	0.476
ATACCATC	0.00666
CTGATGCA	0.0731
CTCATAGA	0.0631
ATCAGTTC	-0.0191
ACCGGTCA	-0.0152
AACTAAGG	0.0828
CGCTTGAC	-0.0844
ATTGAGGG	-0.186
GGAACGCA	-0.112
CGACGTAA	0.451
AATGCACG	0.0682
GTATGACA	0.323
TGACGGAA	0.432
GTGCTATA	0.0846
AGATCACT	0.181

Sequence	PBM E-score
CCGGCATA	-0.15
ACTCATAG	0.152
AAATTCGG	0.0235
GTCTAGAC	-0.0977
AATGATAC	0.316
AGGAGCCT	-0.209
GGACGTCA	0.468
CGAGACTA	0.0119
AACGTAAT	0.453
AGGAGAAG	-0.154
GGCACCAC	-0.1
AGCAAGCG	-0.11
GGAAACCC	-0.147
GATCGGAC	-0.0973
CTCATTGC	0.105
ATTCTGAC	0.181
AGTAATTA	0.175
ATGCCGCG	0.233
GCGTAATA	0.296
ATTGTTAG	0.129
AGAGGGTG	-0.204
GCCATCAC	0.0711
GGTAATAC	0.111
GAGCCTGC	-0.173
TTCACAAA	0.0753

Sequence	PBM E-score
ACCAACTC	-0.0108
ATGGCGTG	0.113
CGCTGACG	0.384
AGGGGGTA	-0.392
AAAATGAC	0.327
AATGACAC	0.273
CAGACCTA	-0.00947
AATGAGCG	0.139
CCAGTTCG	-0.0928
TATGATAA	0.251
CCCAAGAC	-0.0855
ACGGTGAC	0.307
GTAATTAC	0.287
TCCTAGCA	-0.162
CATAATAA	0.267
CGATTACA	0.13
GCGCCGTA	0.384
AGACGTAA	0.371
CACGTACA	-0.0529
GATCGTCA	0.294
CCTAGCGA	-0.296
CCTCATAG	0.0666
CTACATAA	-0.0447
TACCAGAA	0.0986
CGTAATTC	0.309

Sequence	PBM E-score
ATCAAAGG	-0.0902
AAATAATC	0.178
CCTACGTA	0.297
ATTCTTAC	0.315
AGCTTCGC	-0.134
AAAAGTGG	0.112
GATGATAC	0.127
GACGGCAC	0.23
AAAGCCCA	6e-05
GGTCACAC	-0.0298
ATCATGAA	0.17
CATAATTC	0.203
CGTAATAC	0.366
GCACGTCA	0.459
GTGTCACA	0.229
ACGCGTCT	-0.0602
TCGGCTCA	-0.0753
ATATGACG	0.472
GTCATAGA	0.411
AATCAGCT	0.186
GGGTCATA	-0.0664
CACTGACC	-0.133
ATCGCCTA	-0.115
CGTGACGA	0.386
AATATGAT	0.233

Sequence	PBM E-score
CAGTGTGA	0.158
ATGACGTG	0.491
GTTACGGA	0.11
CGACCCCG	-0.235
GAAAGGTC	-0.196
CGTCGTCA	0.258
ACGTTACC	0.179
AGCATCAT	0.251
GGCAGGCC	-0.332
CTCATTAA	0.0741
CTCTATTA	0.0287
GACGTAGC	0.166
ATTATTTA	0.305
GAGCCAGC	-0.299
GTATGTCA	0.422
AAGCTTTC	0.0818
CACATCAC	0.217
GGTATGAC	0.191
AGGATGTA	0.0787
ATCATTTA	0.335
GATCATGC	-0.137
GAAAAGAC	0.222
AATCATCT	0.114
GCTGATAC	-0.0819
CACCTCGG	0.02

Sequence	PBM E-score
AGTATGAT	0.235
GGTGACGA	0.463
ACTCGTCA	0.351
CTGCCGTC	0.0959
ACCATCGA	-0.0265
TATGTCAA	0.378
ACTACACA	0.17
CATCTAGA	0.019
ATTCCAAA	0.118
AAGGGAAT	0.112
ACGCCAAT	0.223
AAATACAC	0.141
GACGTCAA	0.479
TCGCGCAA	0.15
GGTGATGA	0.362
CACAGATG	0.0492
CGAAGTTA	0.11
CTCACCTC	0.0122
TACCTGCA	-0.0618
CGCTTCGC	-0.0922
GTCTTAAC	0.14
AGTTGATA	0.103
AGTGACCA	-0.105
CAGACAAG	-0.14
ATCATACA	0.268

Sequence	PBM E-score
ATACGCAA	0.283
AGGGCCTA	-0.327
ATAATTTA	0.304
CAGATGAG	0.0374
CTCGGACC	-0.18
ATTTCGGG	0.0105
GTCGCCCA	-0.192
CCGATGTA	-0.0196
CCTCGTCA	0.308
GGGATTTA	0.00892
ATGAGCCG	0.0382
ACACCAAA	0.212
ACAGGCCA	-0.202
AGACGCAA	0.0971
AGTCCTTA	-0.0772
TCATATAA	0.305
GCCGGAGC	-0.249
CAGCCAAC	-0.13
ATGATGAG	0.232
GCACGTCC	-0.0855
